Screening results from PubChem.
The list is not random: actives were taken first. Their share in the collection is about 3.8%.
HepG2 tox-1 – kills HepG2 cells in TGF-b inhibitor counter-screen | AID 588856 | HepG2 CAGA-GFP viability, ATP luminescence, 18 h | Potency, µM (highest dose often 46.1 µM), usual class: cytotoxic | hit rate 0.76% among 410,000
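CellTiter-Glo luminescence gave cytotoxicity after 18 hours at 37 degrees C. The cells were HepG2 CAGA-GFP in 1% FBS DMEM, stimulated with 500 pg/mL TGF-beta after compound addition. %Activity was normalised to no-cell wells (complete cell-killing) and DMSO (no toxicity), and curves were fitted and classified.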
ATXN2 expr inh – reduces ATXN2 reporter expression in HEK-293 cells | hit rate 0.72% among 360,000 | Potency, µM (highest dose often 57 µM), most hits filed as inhibitors | HEK-293 ATXN2-luciferase reporter, luminescence, 24 h; further: nearly all actives have a fitted effect of over 55% in size
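ATXN2-luciferase reporter cells (luciferase flanked by upstream and downstream ATXN2 gene portions) were treated 24 h at 37 °C with compounds at up to 57 uM. SteadyGlo luminescence gave expression; GF-AFC fluorescence gave viability.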
HT1080 IDH1KD tx – kills HT-1080 cells with IDH1 knockdown; HT-1080 IDH1 knockdown viability, ATP luminescence, 48 h; Potency, µM (titrated, usually from 46.1 µM), actives largely listed as cytotoxic; hit rate 2% among 360,000
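Knockdown cells (IDH1KD HT-1080) received compounds 2 h after plating at 750 cells/well and were kept 48 h at 37 °C in 5% FBS RPMI. A CellTiter-Glo luminescence read gave % activity for curve fitting.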
HT1080-NT tox – kills 2HG-producing HT-1080-NT fibrosarcoma cells; HT-1080-NT fibrosarcoma viability, CellTiter-Glo ATP luminescence, 48 h; Potency, µM (doses to about 46.1 µM), most hits filed as cytotoxic; hit rate 1.6% among 360,000; AID 686970;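 further: NT is the 2HG producing partner of a matched IDH1 knockdown line; nearly all actives have a fitted effect of over 55% in size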
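750 cells/well, RPMI + 5% FBS; 2 h settle, compound pin-transfer, 48 h at 37 degrees C. CellTiter-Glo 10 min RT, luminescence. Normalized to DMSO and media-only wells.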
TGFb inhibitor – TGF-b pathway inhibition | AID 588855 | hit rate 1.2% among 410,000 | Potency, µM (doses to about 46.1 µM), hits mostly inhibitors | HepG2 CAGA-GFP TGF-b/SMAD3 reporter, GFP fluorescence, 18 h; TGF-beta stimulated, 500 pg/mL final; further: nearly all actives have a fitted effect of over 65% in size
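HEPG2 CAGA-GFP, 1000 cells/well; 2 h settle, 37 C; cpd via pin tool; TGF-b 500 pg/mL final; 18 h, 37 C; GFP imaging ex488/em500-530; %Activity normalised to -TGF-b and +DMSO controls; CRC fit, curve class.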
S2 tox – viability counter-screen for ATXN expression inhibitors | S2 cells (HEK-293 line with an ATXN2-luciferase reporter) viability, CellTiter-Fluor protease fluorescence, 24 h | Potency, µM (highest dose often 56.7 µM), usual class: cytotoxic | hit rate 0.49% among 400,000; further: nearly all actives have a fitted effect of over 40% in size
TGFb confirm – TGF-b pathway inhibition, cherry-pick retest; shares compounds with TGFb inhibitor; AID 720534; Potency, µM (series often up to 46.1 µM), hits mostly inhibitors; HepG2 CAGA-GFP TGF-b reporter, GFP fluorescence, 18 h; cells stimulated with TGF-beta, 500 pg/mL; hit rate 63% among 1,600; further: nearly all actives have a fitted effect of over 65% in size
HepG2 tox-2 – toxic to HepG2 cells in TGF-b counterscreen; shares compounds with TGFb inhibitor; HepG2 CAGA-GFP viability, ATP luminescence, 18 h; cells stimulated with TGF-beta, 500 pg/mL; Potency, µM (top dose mostly 46.1 µM), most hits filed as inhibitors; hit rate 27% among 1,600; AID 720535; further: nearly all actives have a fitted effect of over 70% in size
CCL64 TGFb inh – orthogonal confirmation of TGF-b inhibitors in CCL64 cells; AID 720536; hit rate 41% among 1,600; CCL64 CAGA-GFP reporter, TGF-b stimulated, GFP fluorescence, 18 h; shares compounds with TGFb inhibitor; Potency, µM (titrated, usually from 46.1 µM), most hits filed as inhibitors; further: nearly all actives have a fitted effect of over 65% in size
TGFb COP inh – TGF-b inhibition validated with COP promoter; shares compounds with TGFb inhibitor; Potency, µM (doses to about 46.1 µM), most hits filed as inhibitors; AID 720537; HepG2 COP-GFP TGF-b reporter, GFP fluorescence, 18 h; cells stimulated by added recombinant TGF-beta; hit rate 3% among 1,600; further: nearly all actives have a fitted effect of over 70% in size
Each line names hits and unclear results; the compound was inactive in the other large screens (follow-up assays come after a bar, where shown). The call rests on the fitted dose curve; in most records, active means well fitted curve in the direction sought with a large enough effect; inconclusive means small, poorly fitted or top-dose-only effect, or another doubt; inactive means no such curve, though single readings can be large; an effect the other way counts as inactive or inconclusive.

COc1cccc(NC(=O)c2ccc3c(c2)OCO3)c1	none
COc1ccccc1Cc1c(-c2ccc(F)cc2)nc2ccc(Br)cn12	HT1080 IDH1KD tx inconclusive, HT1080-NT tox inconclusive, TGFb inhibitor 10µM, S2 tox inconclusive | TGFb confirm inconclusive | HepG2 tox-2 inconclusive | CCL64 TGFb inh inconclusive | TGFb COP inh inactive
Cc1ccc(Nc2nc(-c3c(C)nc4ccccn34)cs2)cc1	ATXN2 expr inh inconclusive, HT1080 IDH1KD tx inconclusive, HT1080-NT tox 0.01µM, TGFb inhibitor 10µM, S2 tox inconclusive | TGFb confirm 2.6µM | HepG2 tox-2 inconclusive | CCL64 TGFb inh 1.3µM | TGFb COP inh inactive
Cc1oc2c(c(=O)c1C)C(=O)CC(c1ccccc1)C2 (stereo not given)	none
COc1ccc(C(=O)/C(C#N)=N/Nc2cccc([N+](=O)[O-])c2)cc1	HT1080 IDH1KD tx 23µM, HT1080-NT tox inconclusive, TGFb inhibitor 10µM, S2 tox 11µM (no result: ATXN2 expr inh) | TGFb confirm 5.2µM | HepG2 tox-2 inconclusive | CCL64 TGFb inh 8.2µM | TGFb COP inh inactive
O=c1[nH]c2ccccc2c(=O)n1CCCl	none (no result: HepG2 tox-1, HT1080 IDH1KD tx, HT1080-NT tox, TGFb inhibitor)
O=C(Nc1ccc(OCc2cc(=O)n3ccccc3n2)cc1)c1ccccc1Cl	none (no result: ATXN2 expr inh, HT1080 IDH1KD tx, HT1080-NT tox, S2 tox)
CC(=O)c1sc(-c2ccc(F)cc2)cc1NS(=O)(=O)c1ccc(C)cc1	none
Cc1ccc(C)c(CN2C(=O)c3ccccc3S(=O)c3ccc(C(=O)N4CCCCC4)cc32)c1 (stereo not given)	TGFb inhibitor inconclusive (no result: HT1080 IDH1KD tx, HT1080-NT tox)
COc1cc(OC)c(NS(=O)(=O)c2cc(-c3cnc(C)o3)ccc2OC)cc1Cl	S2 tox inconclusive (no result: HT1080 IDH1KD tx, HT1080-NT tox)
CC(C)c1ccc(NC(=O)c2cccn2-c2nnc(N3CCCCC3)s2)cc1	TGFb inhibitor inconclusive (no result: ATXN2 expr inh, HT1080 IDH1KD tx, HT1080-NT tox, S2 tox)
C[C@H](NC(=O)c1[nH]cnc1C(=O)Nc1ccc(CNC(=O)OC(C)(C)C)cc1)C(=O)OC(C)(C)C	ATXN2 expr inh inconclusive, HT1080-NT tox inconclusive, TGFb inhibitor 16µM, S2 tox inconclusive | TGFb confirm inconclusive | HepG2 tox-2 inconclusive | CCL64 TGFb inh inactive | TGFb COP inh inactive
CCOC(=O)c1c(C)oc2c1c(C=NCc1ccccn1)c(O)c1ccccc12	ATXN2 expr inh inconclusive, TGFb inhibitor inconclusive, S2 tox inconclusive | TGFb confirm inconclusive | HepG2 tox-2 inconclusive | CCL64 TGFb inh 18µM | TGFb COP inh inactive
CN(C(=O)c1cnc(N2CCOCC2)c2ccccc12)c1ccccc1F	none (no result: ATXN2 expr inh, HT1080 IDH1KD tx, HT1080-NT tox, S2 tox)
Cc1ccc(NC(=O)Cc2ccccc2F)cc1S(=O)(=O)N1CCCCCC1	TGFb inhibitor 11µM, S2 tox inconclusive | TGFb confirm 8.2µM | HepG2 tox-2 inconclusive | CCL64 TGFb inh inactive | TGFb COP inh inactive
